PubChem BioAssay (NCI)
The panel holds about 79,000 compounds, 15% with a hit somewhere; the sample as a whole holds those more often. Unmarked numbers belong to inactive results. Cut-off read from the data, not from the text of the source: active = growth inhibition above about 70%; inactive = the rest.

Assay: NCI Yeast Anticancer Drug Screen. Data for the sgs1 mgt1 strain (AID 161);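 note: 0% = growth of cultures given vehicle only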
Conditions: S. cerevisiae sgs1 mgt1 strain, at 50.0 µM, hits give high values
Summary of the method: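 Growth of a repair-deficient yeast mutant was monitored after compound treatment and expressed as inhibition relative to vehicle-treated cultures.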
Work on `O=S1(=O)CC2(N3CCOCC3)C3CCC(C3)C21` (stereo not drawn) yielded a growth inhibition of 0.6%. Compound `NC(c1ccccc1)C(Cl)c1ccccc1` (stereo not drawn) has a growth inhibition of 3.15%. In the case of `COc1ccc([Se]c2ccc(OC)cc2OC)c(OC)c1`, the growth inhibition is reported as 2.8%. Work on `CN1CCN[C@@H]2CCCC[C@@H]21` yielded a growth inhibition of -10.2%. For `CCN(CC)CCc1ccncc1`, the growth inhibition was 6.65%. Compound `O=C=Nc1ccc(Cl)cc1` has a growth inhibition of -8.3%. In the case of `CP(=S)(c1ccccc1)P(C)(=S)c1ccccc1` (stereo not drawn), the growth inhibition is reported as -17.9%. `CC(=O)OC1CCC2(C)C(CCC3C2CCC2(C)C3CC(CC(=O)O)C2OC(C)=O)C1` (stereo not drawn) gave a growth inhibition of 7.3%. For `CCOP(=O)(OCC)/C(C#N)=C/C=C/c1ccco1`, the growth inhibition was -30.7%. With `N=Cc1c(O)[nH]c(=O)[nH]c1=O` the growth inhibition was 3.45%. In the case of `CC(=O)O[C@H]1CC[C@]2(C)[C@H]3CC[C@]4(C)[C@@H](OC(C)=O)CC[C@H]4[C@@H]3[C@H](C=O)[C@]2(O)C1`, the growth inhibition is reported as -8.6%. `COC(=O)C(O)(c1ccccc1)C1CCCC1` (stereo not drawn) gave a growth inhibition of -10.6%. In the case of `NP(=O)(Oc1cccc2c(OP(N)(=O)N(CCCl)CCCl)cccc12)N(CCCl)CCCl` (stereo not drawn), the growth inhibition is reported as 8.1%. `COc1ccc(C(O)(C(=O)OCCSC)c2ccc(OC)cc2)cc1` gave a growth inhibition of -2.6%. `CCC1(CC)C(=O)NC(=NCCCC(N)C(=O)O)NC1=O` (stereo not drawn) gave a growth inhibition of 8.15%. `CNCCc1ccc(O)cc1` showed a growth inhibition of -0.75%. In the case of `CCC[As](=O)(O)Cc1ccccc1C`, the growth inhibition is reported as 7.8%. `Nc1ccc(Sc2ccc(N)cc2)cc1` showed a growth inhibition of -0.6%. For `CCP(=S)(CC)P(=S)(CC)CC`, the growth inhibition was -14.6%. In the case of `CCOP(=O)(OCC)/C(C#N)=C/c1cccs1`, the growth inhibition is reported as -15.2%. `CC(C)OP(=O)(OC(C)C)C(=O)Nc1ccc(Cl)cc1` showed a growth inhibition of 5.85%. Compound `COP(=O)(OC)O/C(=C(/OP(=O)(OC)OC)c1ccccc1)c1ccccc1` has a growth inhibition of 0.1%. `O=C1C2C3c4ccccc4C(C2C(=O)N1c1ccccc1)[n+]1ccccc13` (stereo not drawn) gave a growth inhibition of 41.7%. Compound `C=Cn1nnnc1N` has a growth inhibition of -10.3%. Compound `CC(Br)[N+](=O)[O-]` (stereo not drawn) has a growth inhibition of 5.4%. `COC(=O)C1C(=O)NC2(C)CC1c1ccccc1O2` (stereo not drawn) gave a growth inhibition of -30.8%. Compound `O=P(OCCCl)(OCCCl)OCCCl` has a growth inhibition of -19.2%. For `CCCCCCNC1C=CCC1` (stereo not drawn), the growth inhibition was -10.9%. `CC(C)(C)c1cc(C=C(C#N)C#N)cc(C(C)(C)C)c1O` gave a growth inhibition of 7.55%. Compound `CO[C@H]1C=CC2=CCN3CCC4=C(CC(=O)OC4)[C@]23C1` has a growth inhibition of -3.6%. Compound `CC1CC(C)(C)[N+](C)(CCC(C(N)=O)(c2ccccc2)c2ccccc2)C1` (stereo not drawn) has a growth inhibition of -7.8%. `O=c1c(O)c(-c2ccccc2)oc2ccccc12.[Zr]` showed a growth inhibition of -7.7%. For `C1C[OH+]CC[OH+]CC[OH+]CC[OH+]CC[OH+]1.[Cl-].[V]`, the growth inhibition was -1.95%. `O=C(COc1ccccc1Cl)Nc1ccc[n+](Cc2ccc(S(=O)(=O)F)cc2)c1` showed a growth inhibition of 2.9%. For `COc1ccc(OP2OCC(C)O2)cc1` (stereo not drawn), the growth inhibition was -10.4%. Work on `CC1OC(OC2C(O)C(O)C(O)C(O)C2O)C(N)CC1N=C(N)C(=O)O` (stereo not drawn) yielded a growth inhibition of -18.1%. In the case of `CC1(C)C(=O)N(O)C(C)(C)N1N=O`, the growth inhibition is reported as 18.1%. For `CC(N)Cc1c[nH]c2ccccc12` (stereo not drawn), the growth inhibition was 1.1%. For `O=C1CN=C(c2ccccc2)c2cc(Cl)ccc2N1`, the growth inhibition was 3.35%.

Assay: NCI Yeast Anticancer Drug Screen. Data for the cln2 rad14 strain (AID 165);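 note: 0% = growth equal to vehicle treated cultures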
Conditions: S. cerevisiae cln2 rad14 strain, at 50.0 µM, hits give high values
Summary of the method: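 Strain: cln2 rad14 yeast, altered in cell cycle control and DNA damage repair. Read-out: growth inhibition vs vehicle.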
`O=S1(=O)CC2(N3CCOCC3)C3CCC(C3)C21` (stereo not drawn) gave a growth inhibition of -0.4%. For `NC(c1ccccc1)C(Cl)c1ccccc1` (stereo not drawn), the growth inhibition was -20.8%. Work on `COc1ccc([Se]c2ccc(OC)cc2OC)c(OC)c1` yielded a growth inhibition of -18.3%. With `CN1CCN[C@@H]2CCCC[C@@H]21` the growth inhibition was -7.8%. Work on `CCN(CC)CCc1ccncc1` yielded a growth inhibition of 30%. In the case of `O=C=Nc1ccc(Cl)cc1`, the growth inhibition is reported as -21.4%. In the case of `CP(=S)(c1ccccc1)P(C)(=S)c1ccccc1` (stereo not drawn), the growth inhibition is reported as 5.05%. `CC(=O)OC1CCC2(C)C(CCC3C2CCC2(C)C3CC(CC(=O)O)C2OC(C)=O)C1` (stereo not drawn) gave a growth inhibition of -0.5%. For `CCOP(=O)(OCC)/C(C#N)=C/C=C/c1ccco1`, the growth inhibition was 4.2%. Compound `N=Cc1c(O)[nH]c(=O)[nH]c1=O` has a growth inhibition of -10.4%. In the case of `CC(=O)O[C@H]1CC[C@]2(C)[C@H]3CC[C@]4(C)[C@@H](OC(C)=O)CC[C@H]4[C@@H]3[C@H](C=O)[C@]2(O)C1`, the growth inhibition is reported as 4.25%. Compound `COC(=O)C(O)(c1ccccc1)C1CCCC1` (stereo not drawn) has a growth inhibition of 11.9%. Compound `NP(=O)(Oc1cccc2c(OP(N)(=O)N(CCCl)CCCl)cccc12)N(CCCl)CCCl` (stereo not drawn) has a growth inhibition of -29.7%. With `COc1ccc(C(O)(C(=O)OCCSC)c2ccc(OC)cc2)cc1` the growth inhibition was -21.5%. In the case of `CCC1(CC)C(=O)NC(=NCCCC(N)C(=O)O)NC1=O` (stereo not drawn), the growth inhibition is reported as 11.4%. With `CNCCc1ccc(O)cc1` the growth inhibition was -23.3%. `CCC[As](=O)(O)Cc1ccccc1C` gave a growth inhibition of -1.3%. For `Nc1ccc(Sc2ccc(N)cc2)cc1`, the growth inhibition was -53.1%. With `CCP(=S)(CC)P(=S)(CC)CC` the growth inhibition was -9.2%. Compound `CCOP(=O)(OCC)/C(C#N)=C/c1cccs1` has a growth inhibition of -15.8%. Work on `CC(C)OP(=O)(OC(C)C)C(=O)Nc1ccc(Cl)cc1` yielded a growth inhibition of -29.9%. With `COP(=O)(OC)O/C(=C(/OP(=O)(OC)OC)c1ccccc1)c1ccccc1` the growth inhibition was 24.1%. `O=C1C2C3c4ccccc4C(C2C(=O)N1c1ccccc1)[n+]1ccccc13` (stereo not drawn) gave a growth inhibition of -13.2%. For `C=Cn1nnnc1N`, the growth inhibition was 8.6%. In the case of `CC(Br)[N+](=O)[O-]` (stereo not drawn), the growth inhibition is reported as 13.8%. In the case of `COC(=O)C1C(=O)NC2(C)CC1c1ccccc1O2` (stereo not drawn), the growth inhibition is reported as 8%. For `O=P(OCCCl)(OCCCl)OCCCl`, the growth inhibition was -54.6%. `CCCCCCNC1C=CCC1` (stereo not drawn) showed a growth inhibition of -15.6%. With `CC(C)(C)c1cc(C=C(C#N)C#N)cc(C(C)(C)C)c1O` the growth inhibition was -32.8%. Work on `CO[C@H]1C=CC2=CCN3CCC4=C(CC(=O)OC4)[C@]23C1` yielded a growth inhibition of 1.8%. Compound `CC1CC(C)(C)[N+](C)(CCC(C(N)=O)(c2ccccc2)c2ccccc2)C1` (stereo not drawn) has a growth inhibition of 12.3%. `O=c1c(O)c(-c2ccccc2)oc2ccccc12.[Zr]` gave a growth inhibition of 18.4%. `C1C[OH+]CC[OH+]CC[OH+]CC[OH+]CC[OH+]1.[Cl-].[V]` gave a growth inhibition of -10.8%. `O=C(COc1ccccc1Cl)Nc1ccc[n+](Cc2ccc(S(=O)(=O)F)cc2)c1` showed a growth inhibition of -42.2%. For `COc1ccc(OP2OCC(C)O2)cc1` (stereo not drawn), the growth inhibition was -30%. With `CC1OC(OC2C(O)C(O)C(O)C(O)C2O)C(N)CC1N=C(N)C(=O)O` (stereo not drawn) the growth inhibition was -34.5%. `CC1(C)C(=O)N(O)C(C)(C)N1N=O` showed a growth inhibition of 28.4%. Compound `CC(N)Cc1c[nH]c2ccccc12` (stereo not drawn) has a growth inhibition of 20.6%. `O=C1CN=C(c2ccccc2)c2cc(Cl)ccc2N1` showed a growth inhibition of 16.1%.
